# Data published in PubChem BioAssay (NCATS).
# Values joined by “and” are separate entries in the source; they are usually repeats but may differ in a detail not shown here. Equal values may be shown once. Unmarked numbers belong to inactive results. Inconclusive results are not listed. Entries that show only a call come without a potency. Active and inactive are the calls of the source. Unless noted, calls follow the shape of the dose curve; as a rule, active = well fitted curve in the direction sought with a large enough effect; inconclusive = small, poorly fitted or top-dose-only effect, or another doubt; inactive = no such curve, though single readings can be large; an effect the other way counts as inactive or inconclusive.
# Key:
# [1] = Cell Viability - Mesenchymal (AID 546);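 also: cells exposed to compound for 40 hours before reading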; also: potency is read from the fitted curve at half-maximal effect
# Procedure, shortened: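 Human renal mesenchymal cells (glomerulus-derived), 1000 cells/well, 5 hr 37 °C pre-incubation; compound 40 hr, 37 °C; CellTiter-Glo, 20 min RT; luminescence; AC50 via Hill equation.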
# [2] = Cellular Toxicity (caspase-3) SHSY5Y (AID 657)
# Procedure, shortened: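 Luminescent Caspase-Glo 3/7 read-out, 1 hr room temperature, follows 16 hours of compound treatment of SH-SY5Y cells at 37 °C. Normalization: DMSO basal, 10 uM staurosporine as 100%; AC50 values from Hill-equation concentration-response fits.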
# [3] = Cellular Toxicity (caspase-3) BJ (AID 658)
# Procedure, shortened: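 qHTS, BJ fibroblasts, 1000 cells/well; 5 hr preincubation, 16 hr compound, 37 °C; Caspase-Glo 3/7 reagent, 1 hr RT; luminescence. DMSO = 0%, 10 uM staurosporine = 100%. Hill-equation AC50.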
# [4] = Cellular Toxicity (caspase-3) MRC-5 (AID 659)
# Procedure, shortened: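 MRC-5 fibroblasts, 1500/well; 16 h cpd, 37 °C; Caspase-Glo 3/7, 1 h RT; lumi read. Norm: DMSO = 0%, 10 uM staurosporine = 100%. Hill-fit AC50 from qHTS conc-response.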
# [5] = Cellular Toxicity (caspase-3) Mesangial (AID 660);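 also: combined caspase 3 and 7 activity read by Caspase-Glo luminescence; cells exposed to compound for 16 h before the caspase read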
# Procedure, shortened: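 AC50 values come from Hill-equation fits of caspase 3/7 activation, measured as Caspase-Glo luminescence in human glomerular mesangial cells exposed to compound for 16 h at 37 °C; 100% set by 100 uM tamoxifen.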
# [6] = Cellular Toxicity (caspase-3) SK-N-SH (AID 661)
# Procedure, shortened: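 Apoptosis readout in SK-N-SH neuroblastoma: Caspase-Glo 3/7 luminescence following 16 hr treatment in complete culture medium. Normalization used DMSO and 10 uM staurosporine controls.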
# [7] = Cellular Toxicity (caspase-3) Hek293 (AID 664); details: HEK293 caspase-3 activation, DMSO = 0%, 100 µM tamoxifen = 100%; at 92.2 µM (top of the series);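 also: cells exposed to compound for 16 h at 37 °C before readout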
# Procedure, shortened: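 Apoptosis readout: Caspase-Glo 3/7 signal in human HEK293 cells following 16-hour compound incubation. Responses scaled between DMSO baseline and 100 uM tamoxifen.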
# [8] = Cellular Toxicity (caspase-3) N2a (AID 665);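 also: compound exposure lasted 16 h at 37 °C before readout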
# Procedure, shortened: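 Concentration-response qHTS: compound-induced caspase-3/7 luminescence in N2a cells (16 h, 37 °C), relative to DMSO and 10 uM staurosporine controls; AC50 obtained using the standard Hill equation.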
# [9] = Cell Viability - LYMP1-002 - Assay at 16 hr (AID 948)
# Procedure, shortened: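 ATP luminescence (CellTiter-Glo) was measured after 16 hr compound exposure at 37 C of 2500 lymphoblastoid LYMP1-002 cells per well. Concentration-response curves were fitted with the Hill equation to give AC50.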
# [10] = MultiTox-Fluor Cytotoxicity Assay - LYMP1-003 - Dead Cells (AID 961); also: nearly all actives have a fitted effect of over 70% in size
# Procedure, shortened: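 Human lymphoblastoid LYMP1-003 cells (2500/well) were treated with compounds for 16 hr at 37 C in complete medium. Dead-cell protease release was read by bis-AAF-R110 fluorescence (Ex/Em 485/520). AC50 came from Hill fits, normalized to DMSO and 15 uM tetraoctylammonium bromide.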
# [11] = MultiTox-Fluor Cytotoxicity Assay - LYMP1-003 - Live Cells (AID 962);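 also: cytotoxic hits lower the live-cell protease signal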
# Procedure, shortened: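 Human lymphoblastoid line LYMP1-003 in complete culture medium, treated 16 hr with titrated compounds. Viable cells quantified via cell-permeant GF-AFC substrate fluorescence; AC50 derived by Hill fitting.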
# [12] = Cell Viability - LYMP1-003 - Assay at 24 hr (AID 963)
# Procedure, shortened: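 The lymphoblastoid line was treated with titrated compounds for 24 hours, and viable cell number estimated from luciferase-based ATP luminescence.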
# [13] = qHTS Assay for Identification of Small Molecule Inducers of Hypoxia Response (AID 2120; active = well fitted curve in the direction sought with a large enough effect in the signal ratio, with a control signal flat, not every such curve was filed as active; the % refers to the signal ratio; also: potency is read from the fitted curve at half-maximal effect)
# Procedure, shortened: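 HRE-bla ME-180, 2500 cells/well, 0.5% dialyzed FBS medium; cpd titration, 17 h 37 degrees C; CCF4 2.5 h RT; Ex 405, Em 460/530 ratio -> %Activity, AC50.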
# [14] = target: Peroxisome proliferator-activated receptor alpha (Homo sapiens) (UniProt Q07869); experiment: qHTS assay for small molecule agonists of the peroxisome proliferator-activated receptor alpha (PPARalpha) signaling pathway (AID 651778); details: PathHunter PPARalpha complementation, chemiluminescence, 6 h; active compounds read high
# Procedure, shortened: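 Enzyme-fragment complementation assay in which ligand-bound PPARalpha translocates and forms an active enzyme that generates chemiluminescence. Cells were plated overnight, exposed to compound for 6 hr at 37 C, and then given detection reagent for 60 min at room temperature.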
# [15] = qHTS assay for small molecule agonists of the antioxidant response element (ARE) signaling pathway measured by Nrf2-dependant transcriptional activity - cell viability counter screen (AID 720653; active = well fitted curve in the direction sought with a large enough effect in the repeat runs; an effect the other way counts as inactive or inconclusive); details: ARE-bla HepG2 viability, CellTiter-Glo ATP luminescence, 16 h; active compounds read low
# Procedure, shortened: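 ARE-bla HepG2 cells treated with compounds for 16 h at 37C; this counter screen measures viability as intracellular ATP by CellTiter-Glo luminescence after 30 min at room temperature.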
# [16] = qHTS assay for cell viability of the p53RE-bla HCT-116 cell line (AID 743292); also: nearly all actives have a fitted effect of over 55% in size
# Procedure, shortened: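 Compound-exposed HCT-116 (p53RE-bla) cells, 4,000 per well, were kept 16 h at 37 C following a 5 h preincubation. Cell number was estimated from total ATP by CellTiter-Glo luminescence read after 30 min at room temperature.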
# [17] = Cell Viability - LYMP2-013 (AID 970);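 also: cells exposed to compound for 24 h at 37 °C; nearly all actives have a fitted effect of over 55% in size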; also: potency is read from the fitted curve at half-maximal effect
# Procedure, shortened: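 In complete culture medium, human lymphoblastoid cells were dosed for 24 hr at 37 C, with tetraoctylammonium bromide (6.4pM to 92 uM) as positive control. Viability reflects luciferase-based ATP signal; AC50 derived from concentration-response curves.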
# [18] = Cell Viability - LYMP2-007 (AID 979);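 also: cells exposed to compound for 24 h before reading; nearly all actives have a fitted effect of over 60% in size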; also: potency is read from the fitted curve at half-maximal effect
# Procedure, shortened: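 Measured via luciferase-based ATP quantitation: lymphoblastoid cells, 24 hr compound exposure at 37 C, AC50 from Hill fits.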
# [19] = Cell Viability - LYMP2-008 (AID 980); also: nearly all actives have a fitted effect of over 60% in size; also: potency is read from the fitted curve at half-maximal effect
# Procedure, shortened: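 Measured: ATP-dependent luminescence, proportional to viable cell number, in human lymphoblastoid cells treated 24 hr with compound in complete culture medium. Values are AC50s from Hill-equation modelling of qHTS titrations.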
# [20] = Cell Viability - LYMP2-014 (AID 983);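 also: cells exposed to compound for 24 h at 37 °C; nearly all actives have a fitted effect of over 50% in size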
# Procedure, shortened: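 Quantitative HTS in lymphoblastoid cells: 24 hr compound exposure, then CellTiter-Glo ATP luminescence. Positive control was tetraoctylammonium bromide, 6.4pM to 92 uM.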
# Chain of Peroxisome proliferator-activated receptor alpha (Homo sapiens) (Q07869 whole entry, looked up, the tested form may be a part): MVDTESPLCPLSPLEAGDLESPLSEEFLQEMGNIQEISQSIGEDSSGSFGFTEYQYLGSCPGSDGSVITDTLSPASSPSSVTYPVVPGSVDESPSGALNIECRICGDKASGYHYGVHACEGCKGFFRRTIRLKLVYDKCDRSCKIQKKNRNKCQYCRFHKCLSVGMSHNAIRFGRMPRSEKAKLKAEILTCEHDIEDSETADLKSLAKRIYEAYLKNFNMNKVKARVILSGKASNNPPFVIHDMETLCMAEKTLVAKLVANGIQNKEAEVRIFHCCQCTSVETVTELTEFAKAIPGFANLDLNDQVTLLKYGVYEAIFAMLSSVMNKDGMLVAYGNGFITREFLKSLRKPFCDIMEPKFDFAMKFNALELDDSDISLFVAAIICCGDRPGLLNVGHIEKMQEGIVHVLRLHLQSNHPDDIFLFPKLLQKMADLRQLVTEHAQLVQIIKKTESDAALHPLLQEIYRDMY
Structure (SMILES),Potency [1],outcome [2],outcome [3],outcome [4],outcome [5],Potency [6],caspase-3 activation [7] [%],outcome [8],outcome [9],Potency [10],outcome [11],outcome [12],Potency [13],max response [14],max response [15],Potency [16],Potency [17],Potency [18],Potency [19],Potency [20]
C=CC(=O)OCCO,inactive,inactive,inactive,inactive,inactive,inactive,2.01,inactive,inactive,inactive,inactive,inactive,inactive,5.17%,-2.67%,inactive,–,–,–,–
Nc1ccc(-c2ccc(N)c(Cl)c2)cc1Cl,31.6 µM (active),inactive,inactive,inactive,inactive,inactive,4.67,inactive,–,–,–,inactive,inactive,-4.73% and -2.04%,-14% and -8.08%,inactive,inactive,inactive,inactive,inactive
[C-]1=CC=CC1.[C-]1=CC=CC1.[Cl-].[Cl-].[Ti+4],inactive,inactive,inactive,inactive,inactive,inactive,3.8,inactive,–,inactive,–,–,inactive,0.688%,-7.58%,inactive,–,–,–,–
CN(C)c1ccc(N)cc1,inactive,inactive,inactive,inactive,inactive,inactive,2.4,inactive,–,–,–,–,inactive,11.3%,-16.3%,inactive,79.4 µM (active),50.1 µM (active),50.1 µM (active),–
C/C=C/CC#N,inactive,inactive,inactive,inactive,inactive,inactive,1.26,inactive,inactive,inactive,inactive,inactive,inactive,-3.98%,-11.2%,inactive,inactive,inactive,inactive,inactive
O=P(OCCCl)(OCCCl)OCCCl,inactive,inactive,inactive,inactive,inactive,inactive,4.86,inactive,inactive,inactive,inactive,inactive,inactive,-2.47%,4.31%,inactive,inactive,inactive,inactive,inactive
O=[N+]([O-])c1cccc2c([N+](=O)[O-])cccc12,inactive,inactive,–,inactive,inactive,inactive,-0.427,inactive,inactive,inactive,inactive,inactive,inactive,-0.14%,5.81%,inactive,inactive,inactive,inactive,inactive
Clc1cccc(Cl)c1,inactive,inactive,inactive,inactive,inactive,inactive,1.04,inactive,inactive,inactive,inactive,inactive,inactive,-0.108%,-2.71%,inactive,inactive,inactive,inactive,inactive
Brc1ccc(Oc2ccc(Br)cc2Br)c(Br)c1,inactive,inactive,inactive,inactive,inactive,inactive,19.3,inactive,inactive,inactive,inactive,inactive,inactive,6.57%,-0.481%,–,inactive,inactive,inactive,inactive
Nc1c(Br)cc([N+](=O)[O-])cc1[N+](=O)[O-],inactive,inactive,–,inactive,inactive,inactive,4.97,inactive,inactive,inactive,inactive,inactive,inactive,-5.44%,13.3%,inactive,inactive,inactive,inactive,inactive
CN(C)c1ccc(N=Nc2ccccc2)cc1,inactive,inactive,inactive,inactive,inactive,inactive,-8.79,inactive,inactive,inactive,inactive,inactive,inactive,-12.4%,-5.92%,inactive,inactive,inactive,inactive,inactive
Oc1cc(Cl)c(Cl)c(Cl)c1,inactive,inactive,inactive,inactive,inactive,inactive,11.5,inactive,inactive,inactive,inactive,inactive,inactive,-3.78%,-10.7%,inactive,–,–,–,inactive
Nc1cc(Cl)ccc1O,inactive,inactive,–,inactive,inactive,inactive,4.86,inactive,inactive,–,inactive,inactive,inactive,0.902%,-22.1%,inactive,inactive,inactive,inactive,inactive
c1ccc(OCC2CO2)cc1 (centres undefined),inactive,inactive,–,inactive,inactive,inactive,0.633,inactive,inactive,inactive,inactive,inactive,inactive,-5.02%,0.104%,inactive,inactive,inactive,inactive,inactive
C=C(C)CCl,inactive,inactive,inactive,inactive,inactive,inactive,-0.774,inactive,inactive,inactive,inactive,inactive,inactive,1.24%,-2.48%,inactive,inactive,inactive,inactive,inactive
CCCCOC(C)=O,inactive,inactive,inactive,inactive,inactive,inactive,-0.0829,inactive,inactive,inactive,inactive,inactive,inactive,-4.39%,10.3%,inactive,inactive,inactive,inactive,inactive
c1ccc2c(c1)ccc1cc3c(ccc4ccccc43)cc12,–,–,–,–,–,–,–,–,–,–,–,–,44.7 µM (active),–,–,–,–,–,–,–
O=[N+]([O-])c1ccc(O)c([N+](=O)[O-])c1,inactive,inactive,inactive,inactive,inactive,inactive,-5.23,inactive,inactive,inactive,inactive,inactive,inactive,-7.09%,-10%,inactive,inactive,inactive,inactive,inactive
c1ccc2c(c1)-c1cccc3c1c-2cc1ccccc13,–,–,–,–,–,–,–,–,–,–,–,–,44.7 µM (active),–,–,–,–,–,–,–
S=c1[nH]c2ccccc2[nH]1,inactive,inactive,inactive,inactive,inactive,inactive,0.513,inactive,inactive,inactive,inactive,inactive,inactive,-5.62%,2.67%,inactive,inactive,inactive,inactive,inactive
